# Screens: PubChem BioAssay, National Center for Advancing Translational Sciences (NCATS)
# Rows were chosen to be rich in hits. Some 17% of all compounds tested hit in one or more screens of this group.
# ATXN2 expr inh: Primary qHTS for Inhibitors of ATXN expression; hit rate 0.72% among 360,000; AID 1745845, 2022; Potency, µM (top dose mostly 57 µM), actives largely listed as inhibitors; HEK-293 ATXN2-luciferase reporter, luminescence, 24 h; further: nearly all actives have a fitted effect of over 55% in size
#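 qHTS (up to 57 uM final) was run with 24 h compound exposure of reporter cells at 37 °C. Each well was multiplexed: SteadyGlo luminescence measured ATXN2-luciferase expression after a fluorogenic Gly-Phe-AFC viability readout (25 uM final).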
# TGFb inhibitor: qHTS for Inhibitors of TGF-b | HepG2 CAGA-GFP TGF-b/SMAD3 reporter, GFP fluorescence, 18 h; TGF-beta stimulated, 500 pg/mL final | Potency, µM (top dose mostly 46.1 µM), hits mostly inhibitors | hit rate 1.2% among 410,000 | AID 588855, 2011; further: nearly all actives have a fitted effect of over 65% in size
#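 Read-out: total well GFP (ex488/em500-530) summed from mean per-cell fluorescence. Cells: HEPG2 CAGA-GFP, 1% FBS DMEM, 18 h at 37 degrees C with 500 pg/mL final TGF-beta. Unstimulated wells served as the full-inhibition control; stimulated DMSO wells = 0%.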
# S2 tox: Viability Counterscreen for Primary qHTS for Inhibitors of ATXN expression; S2 cells (HEK-293 line with an ATXN2-luciferase reporter) viability, CellTiter-Fluor protease fluorescence, 24 h; Potency, µM (titrated, usually from 56.7 µM), hits mostly cytotoxic; hit rate 0.49% among 400,000; AID 651635, 2014; further: nearly all actives have a fitted effect of over 40% in size
# DT40 TDP1 no CPT: qHTS for Inhibitors of human tyrosyl-DNA phosphodiesterase 1 (TDP1): qHTS in cells in absence of CPT; DT40 Tdp1-/- hTDP1 cells, no CPT, ATP luminescence, 48 h; Potency, µM (series often up to 46.2 µM), hits mostly inhibitors; hit rate 15% among 420,000; AID 686978, 2013; further: nearly all actives have a fitted effect of over 55% in size
#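 Compound effects on proliferation are scored in DT40 Tdp1-/-;hTDP1 cells in the absence of CPT. ATP levels (CellTiter-Glo luminescence) are recorded after a ≥48 hr, 37 °C incubation.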
# HepG2 tox: qHTS for Inhibitors of TGF-b: Cytotox Counterscreen. hit rate 0.76% among 410,000. AID 588856, 2011. Potency, µM (top dose mostly 46.1 µM), usual class: cytotoxic. HepG2 CAGA-GFP viability, ATP luminescence, 18 h
#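 HepG2 CAGA-GFP cells (1000/well, DMEM with 1% FBS) received compound, then TGF-beta at 500 pg/mL final, and were incubated 18 hours at 37 degrees C. Viability was read by CellTiter-Glo luminescence. Media-only wells were set as complete cell-killing and DMSO as no toxicity.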
# DT40 TDP1 CPT: qHTS for Inhibitors of human tyrosyl-DNA phosphodiesterase 1 (TDP1): qHTS in cells in presence of CPT; chicken DT40 Tdp1-/-;hTDP1 cells + 20 nM CPT, ATP luminescence, 48 h; Potency, µM (top dose mostly 46.2 µM), hits mostly inhibitors; hit rate 12% among 420,000; further: nearly all actives have a fitted effect of over 55% in size
#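 Chicken DT40 Tdp1-/- cells complemented with human TDP1, 400 cells/well, exposed to compounds plus 20 nM camptothecin for at least 48 h at 37 C; viability read as ATP content by CellTiter-Glo luminescence.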
# Numbers stand for hits; – = inactive; ? = inconclusive; · = not tested or not shown; ! = not active in a repeat; [ ] = another dose, or the depositor's remark. The call rests on the fitted dose curve; in most records, active means well fitted curve in the direction sought with a large enough effect; inconclusive means small, poorly fitted or top-dose-only effect, or another doubt; inactive means no such curve, though single readings can be large; an effect the other way counts as inactive or inconclusive.
SMILES,ATXN2 expr inh,TGFb inhibitor,S2 tox,DT40 TDP1 no CPT,HepG2 tox,DT40 TDP1 CPT
O=c1[nH]c2ccc(NS(=O)(=O)c3ccc(Cl)cc3)cc2[nH]1,–,–,–,–,–,–
CCC(C)NC(=O)CSc1c2c(nc3cc(Cl)ccc13)CCCC2 (centres undefined),·,–,·,?,–,?
O=C(CSc1nnc(-c2ccncc2)o1)Nc1nncs1,–,–,–,–,–,–
COc1ccc(NC(=O)c2ccc3c(c2)NC(=O)CS3)cc1S(=O)(=O)Nc1ccc(Br)cc1,·,–,–,29.1µM,–,?
CCN1C(=O)[C@@H]2[C@@H](c3ccc(-c4ccc5c(c4)OCO5)c(OC)c3)N3CCCC[C@@]3(C(=O)OC)[C@@H]2C1=O,–,–,–,?,–,?
COc1ccc(N(CC(=O)N2CCN(c3ccc(F)cc3)CC2)S(=O)(=O)c2c(C)nn(C)c2C)cc1,–,?,–,23.1µM,–,?
CCS(=O)(=O)c1oc(-c2ccc(F)cc2)nc1S(=O)(=O)c1ccc(Br)cc1,·,2.8µM,·,1.2µM,3.5µM,0.92µM
Cc1nc(N2CCN(Cc3ccc4c(c3)OCO4)CC2)c2oc3ccccc3c2n1,?,?,–,9.2µM,–,7.3µM
Cc1ccc(S(=O)(=O)N2CCCC(c3nc4c(nnn4Cc4ccc5c(c4)OCCO5)c(=O)[nH]3)C2)cc1 (centres undefined),·,–,?,?,–,?
CN(C)c1ccc(/C=C/c2nc3ccccc3c(=O)[nH]2)cc1,·,–,·,10.3µM,–,20.6µM
NC(COCc1ccccc1)c1csc(Nc2ccccn2)n1 (centres undefined),?,–,?,?,–,26µM
COCCCn1c(=N)c(C(=O)NC2CCCCC2)cc2c(=O)n3cc(C)ccc3nc21,–,–,·,?,–,–
Cc1cc(C(=O)Nc2cccc(-c3nc(CNC(=O)c4cc5ccccc5[nH]4)c(C)o3)c2)c(C)o1,·,·,–,–,·,–
CC(=O)N1CCC(N(Cc2ccc(C)o2)C(=O)Nc2ccc(C)cc2)CC1,–,–,–,–,–,–
CCOc1cc(/C=N/NC(=O)COc2ccc(Cl)cc2)ccc1OS(=O)(=O)c1ccccc1,–,–,?,23.1µM,–,?
CC1(C)CC(=O)C(C=Nc2ccc(NC3=C(C#N)C(=O)CC(C)(C)C3)cc2)=C(O)C1,–,–,–,–,–,–
COc1ccc(/C=C2\CN(Cc3ccccc3)C/C(=C\c3ccc(OC)c(O)c3)C2=O)cc1O,3.98µM,5.01µM,?,2.06µM,–,5.17µM
O=C(Cc1ccc(Br)cc1)Nc1ccc(S(=O)(=O)NCC2CCCO2)cc1 (centres undefined),–[11.3 µM],–,–,18µM,–,12µM
CCn1c2ccccc2c2cc(CN3CCN(Cc4ccccc4C)CC3)ccc21,·,?,·,?,–,16µM
CC(C)c1ccc(NC(=O)CN2C=NS(=O)(=O)c3ccccc32)cc1,–,–,–,–,–,–
C#CCOCCOCCOCCNc1nc(N2CCN(C(=O)[C@H](Cc3cc4ccccc4[nH]3)n3cc([C@@H](N)Cc4ccc(O)cc4)nn3)CC2)nc(N2CCN(C(=O)[C@H](Cc3cc4ccccc4[nH]3)n3cc([C@@H](N)CC(C)C)nn3)CC2)n1,–,–,?,–,–,–
Cc1ccc(C)c(N2CCN(C(c3ccccc3)c3nnnn3C(C)(C)C)CC2)c1 (centres undefined),–,·,–,18.4µM,·,–
O=c1cc(CN2CCN(CCO)CC2)c2cc3c(cc2o1)CCC3,–,–,–,–,–,–
O=C(CSc1ncnc2sccc12)Nc1ccccc1F,–,–,–,–,–,–
COc1ccc(N/N=C(\C#N)C(=N)SCc2ccccc2)cc1,·,?,–,7.31µM,–,4.61µM
SMILES,ATXN2 expr inh,TGFb inhibitor,S2 tox,DT40 TDP1 no CPT,HepG2 tox,DT40 TDP1 CPT
Cc1cccc(CSc2nnc(-c3ccco3)o2)c1,–,–,–,–,–,–
COC(=O)CSc1nc2ccc(NC(=O)c3ccccc3C(=O)N3CCOCC3)cc2s1,–,–,–,–,–,–
CCOc1cc(C(=S)N2CCOCC2)ccc1OS(=O)(=O)c1ccc(NC(C)=O)cc1,–,–,–,16.4µM,–,10.3µM
Cc1onc(-c2c(Cl)cccc2Cl)c1C(=O)Nc1nc(C(C)(C)C)cs1,–,?,–,23µM,–,?
COc1ccc(S(=O)(=O)c2ccc(O)cc2)cc1,–,–,–,–,–,–
COc1cc(N=c2ssnc2Cl)cc(OC)c1OC,–,–,–,2.59µM,–,3.26µM
COCCOC(=O)c1c(C)oc2c1cc(NS(=O)(=O)c1ccc(Cl)c(C)c1)c1ccccc12,–,?,?,23µM,–,?
COc1cc(C(=O)NC2CCN(C)CC2)ccc1Nc1ncc2c(n1)N(C1CCCC1)CCC(=O)N2C(C)C,6.1µM!,–,28µM,16µM,–,?
Cc1ccccc1OCC(=O)Nc1ccncc1,–,–,?,16µM,–,?
Cc1oc2ccc(O)c(CN(C)C)c2c1C(=O)c1ccccc1,–,–,–,?,–,?
O=C(CSc1nc2nccnc2c(=O)n1CCc1c[nH]c2ccccc12)Nc1ccccc1,·,–,·,15µM,–,21µM
CC(C)(C)C(c1nc2ccccc2[nH]1)n1c(-c2ccco2)nc2ccccc21 (centres undefined),·,·,·,–,·,–
COc1ccccc1CCNC(=O)C(=O)NCC(c1ccco1)S(=O)(=O)c1ccc(F)cc1 (centres undefined),·,–,·,?,–,16.4µM
Cc1cc(C(=O)CSc2nnc(-c3cccnc3)n2-c2ccccc2F)c(C)n1CC1CCCO1 (centres undefined),–,?,–,23.1µM,–,–
COc1ccc(OC)c(CNc2nc3ccc(C)cc3n3nnnc23)c1,·,–,·,–,–,–
CCOC(=O)N/N=C\c1ccc([N+](=O)[O-])o1,?,?,?,22.4µM,–,?
CC(=O)N1CCN(C(=O)c2ccc(Cl)c(S(=O)(=O)N3CCCCCC3)c2)CC1,–,–,–,–,–,–
CCOC(=O)C1=C(C)N(C)C(=O)NC1c1cccc([N+](=O)[O-])c1 (centres undefined),–,–,–,–,–,–
Nc1nc(SCC(=O)N2CCCC2)[nH]c(=O)c1-c1ccccc1,–,–,–,26µM,–,?
COc1ccc(CCNc2nc3c(-c4cccc(C(F)(F)F)c4)nnn3c3ccccc23)cc1OC,–,?,–,16µM,–,?
COc1ccc(CC(=O)Nc2nc(-c3ccncc3)cs2)cc1,–,–,–,–,–,–
